Screening data (PubChem)
MITF primary: blocks human microphthalmia-associated transcription factor; O75030; AlphaScreen MITF homodimerization, bead proximity signal; inhibition, % at 2.6 µM; actives 0.91% (n = 650,000); in the data active means inhibition above about 50%;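 further: 0% = vehicle wells with protein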
Target sequence (O75030 whole entry, looked up): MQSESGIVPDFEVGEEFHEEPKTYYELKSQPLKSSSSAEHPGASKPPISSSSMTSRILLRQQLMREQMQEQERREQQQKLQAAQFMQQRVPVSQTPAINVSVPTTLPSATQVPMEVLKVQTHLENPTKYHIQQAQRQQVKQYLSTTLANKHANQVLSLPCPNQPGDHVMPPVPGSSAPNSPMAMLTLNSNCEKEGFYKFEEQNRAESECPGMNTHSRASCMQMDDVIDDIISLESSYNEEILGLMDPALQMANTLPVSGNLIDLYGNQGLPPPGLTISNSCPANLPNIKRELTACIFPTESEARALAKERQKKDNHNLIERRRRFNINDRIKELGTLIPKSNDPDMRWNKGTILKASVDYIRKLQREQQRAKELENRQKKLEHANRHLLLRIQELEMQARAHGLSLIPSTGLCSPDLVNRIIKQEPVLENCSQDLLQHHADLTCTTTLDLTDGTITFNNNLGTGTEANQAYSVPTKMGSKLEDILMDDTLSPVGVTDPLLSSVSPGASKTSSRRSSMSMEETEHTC
GPR151 activ: human GPR151 activation; activation, % at 11.2 µM; AID 1508602; actives 1% (n = 650,000); PathHunter beta-arrestin GPR151 cells, luminescence; Q8TDV0; in the data active means activation above about 4.9%;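 further: 0% = median of compound wells and 100% = cells with positive control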
FBW7 activator: activators of human E3 ligase FBW7; AlphaScreen FBW7–phospho-cyclin E peptide binding, activator screen; normalized activity (activation), % at 26.1 µM; actives 0.13% (n = 650,000); AID 1259310; in the data active means normalized activity above about 1.9%;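 further: purified mutant Fbw7 with reduced substrate affinity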
TEAD-YAP inh: TEAD-YAP interaction inhibition | HEK-TIYL cells, TEAD-Gal4/YAP UAS-luciferase luminescence | inhibition, % at 9.12 µM | actives 1.4% (n = 640,000); in the data active means inhibition above about 32%;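 further: 0% = median of test compound wells and 100% = reference inhibitor wells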
MITF confirm: human MITF inhibition, confirmation; shares compounds with MITF primary; AlphaScreen MITF homodimerization, biotin/His-MITF beads; inhibition, % at 2.6 µM; actives 16% (n = 4,700); AID 1259372;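 active means inhibition above a cutoff derived from the DMSO control wells, cut at about 28% in these data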;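 further: 0% = MITF dimer wells with DMSO only; inhibitors lower the bead chemiluminescence by keeping MITF from dimerizing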
AlphaScreen DR: optically interferes with AlphaScreen signal in dose response. actives 6% (n = 480). shares compounds with MITF primary. IC50, µM. AID 1259373. AlphaScreen optical interference counterscreen, cell-free; call rule not given here
AlphaScreen intf2: optically interferes with AlphaScreen signal; shares compounds with MITF primary; LysRS AlphaScreen counterscreen, signal interference, triplicate; inhibition, % at 2.6 µM; actives 7.6% (n = 4,700);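 active means inhibition above a cutoff derived from the DMSO control wells, cut at about 30% in these data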
An asterisk follows results filed as active; · = no result given. A selection: hits, their analogues and other compounds. The true share with any hit is near 3.5%.

SMILES	MITF primary	GPR151 activ	FBW7 activator	TEAD-YAP inh	MITF confirm	AlphaScreen intf2	others
CC(Oc1ccc(O)cc1)(P(=O)(O)O)P(=O)(O)O	97*	2	1	·	96*	16	AlphaScreen DR=>6.5
CC(C)Oc1ccc(C(=O)Nc2c3c(nn2-c2ccc([N+](=O)[O-])cc2)CS(=O)(=O)C3)cc1	0	-2	0	7	·	·
COc1cc(CN2CCN(Cc3ccccc3F)CC2)cc2c1OCO2	81*	-1	0	-6	0	6
NC(=O)c1ccc(-c2nc(NCc3cccnc3)c3ncn(CCN4CCCC4=O)c3n2)cc1	18	-1	0	-9	·	·
Nc1nc(SCC(=O)Nc2cc([N+](=O)[O-])ccc2F)n[nH]1	51*	1	0	7	2	2
COC(=O)c1ccc(NC(=O)C(C)NS(=O)(=O)c2cc(Cl)ccc2Cl)cc1 (stereo unspecified)	6	-1	0	3	·	·
Clc1cc(Cl)c(OCCCN2CCNCC2)c(Cl)c1	56*	2	-1	-4	-10	-2
Cc1cc(C)cc(NCc2ccc3c(c2)OCO3)c1	67*	0	0	3	16	11
COc1cccc(-c2nnc(SCc3cc(C(=O)O)ccc3C)o2)c1	18	0	1	1	·	·
Clc1cccc(CN2CCN(CC3CC4C=CC3C4)CC2)c1 (stereo unspecified)	74*	1	0	-1	13	18
COc1ccc(OC)c(/C=C/C(=O)NCCN2CCC(N(C)C3CCCCC3C)CC2)c1 (stereo unspecified)	52*	-1	0	2	-1	14
N#Cc1cc([N+](=O)[O-])ccc1NC(=O)COC(=O)/C=C/c1ccc2c(c1)OCO2	-1	1	0	-8	·	·
COc1ccc(-c2nc(Nc3ccc(Oc4ccccc4)cc3)nc(OC)n2)cc1	16	2	0	3	·	·
CCOC(=O)c1c(NC(=O)C2CCC(=O)N2C2CCCC2)sc2c1CCCC2 (stereo unspecified)	-9	0	0	-7	·	·
CC(C)(C)n1ncc2c(=O)n(Cc3cccc(F)c3)cnc21	54*	1	0	7	14	18
COc1ccc(NC(=O)CCC(=O)N/N=C/c2ccc(OCc3ccccc3)cc2)cc1	4	2	0	0	·	·
CN(CC(=O)Nc1c2c(nc3c1CCC3)CCCC2)Cc1ccccc1	68*	-1	0	0	2	1
O=c1c2c3c(sc2nc2c4ccccc4c(Cl)nn12)CCCCC3	-4	0	0	-5	·	·
CN1/C(=C\C(=O)CSCc2ccco2)C(C)(C)c2ccccc21	6	0	0	0	·	·
Cc1ccc(CN2CCN(C3CCCCC3)CC2)cc1	65*	-1	0	-12	3	18
COc1ccc(C)cc1S(=O)(=O)N(C)CC(=O)Nc1ccccc1F	-2	3	0	-1	·	·
CC(C(=O)NCc1cccc(Cl)c1)n1ncn2cccc2c1=O (stereo unspecified)	-4	1	0	1	·	·
COc1ccc(C(=O)CSc2nnc(-c3ccc4c(c3)OCO4)o2)cc1OC	86*	0	0	1	-21	-6
C(=N\Nc1nn[nH]n1)/c1cccc2nsnc12	21	1	-1	-3	·	·
Cc1ccc(C(=O)CSc2nc(-c3cccnc3)ccc2C#N)cc1	-5	0	0	-1	·	·
SMILES	MITF primary	GPR151 activ	FBW7 activator	TEAD-YAP inh	MITF confirm	AlphaScreen intf2	others
Cn1nnc(-c2ccc(Nc3nccc(-c4ccc5nc(C6CC6)[nH]c(=O)c5c4)n3)cc2)n1	63*	2	1	4	39*	-22	AlphaScreen DR=>6.5
O=C(CNCc1ccccc1Cl)Nc1ccccc1N1CCCCC1	62*	-1	0	-8	4	9
Cn1nccc1C(=O)OCC(=O)Nc1sc2c(c1C#N)CCC2	3	0	0	0	·	·
O=[N+]([O-])c1ccccc1OCCNC1CCCC1	52*	-1	0	2	-4	3
CCCn1cc(-c2ccnc(Nc3ccc(-n4cnc(C)n4)cc3)c2)c(-c2ccc(F)cc2)n1	29	1	0	-7	·	·
CC(=O)Nc1ccnn1C1CCN(Cc2ccc(C#CC(C)(C)O)s2)CC1	5	-1	0	14	·	·
COc1ccc(C)cc1NC(=O)C(NCC(O)c1ccccc1)c1ccccc1 (stereo unspecified)	84*	4	0	-5	30*	29	AlphaScreen DR=>7
O=[N+]([O-])c1ccccc1CN1CCN(c2ccccn2)CC1	54*	0	0	8	1	-3
COc1ccccc1CN1CCN(Cc2ccccc2[N+](=O)[O-])CC1	79*	0	-1	0	6	11
COc1cc(CN2CCN(C(=O)CC(C)C)CC2)cc(OC)c1	53*	0	0	2	11	10
O=C(COc1ccc(F)cc1)N/N=C/c1cccc2cccnc12	59*	-1	0	11	28*	86*
Cc1ccc(S(=O)(=O)Nc2ccc(Br)cc2)cc1S(=O)(=O)Nc1ccc(Br)cc1	53*	0	0	5	16	11
COc1ccc(/C=N/Nc2nnc3c(n2)[nH]c2ccc(Br)cc23)c(O)c1	-3	0	0	-6	·	·
Oc1c(C2CCCCC2)cccc1C1CCCCC1	60*	2	0	4	0	11
CC1CN(Cc2cccc(Cl)c2)CC(C)O1 (stereo unspecified)	64*	-1	0	1	0	4
CCC(CC)NC(=O)c1ccc(Cl)cc1[N+](=O)[O-]	74*	-1	0	5	1	9
Cc1c(C(=O)Nc2cccc(Cl)c2)nnn1-c1ccccc1F	-2	-2	0	24	·	·
Cc1ccc(C(=O)N/N=C/c2ccc([N+](=O)[O-])s2)cc1	-4	0	0	26	·	·
COc1cc(CN2CCN(C3CCCCCC3)CC2)cc(OC)c1O	58*	0	1	-8	6	14
Clc1ccc(SCCOCCN2CCNCC2)cc1	59*	-1	0	-7	-15	-4
Cc1nnc(NC(=O)c2ccccc2Cl)s1	14	0	0	-33	·	·
Cc1ccccc1CN1CCN(C(=O)c2cccnc2)CC1	61*	1	0	-7	18	-1
FC(F)(F)c1ccc(Cn2cnc3c(NCc4nc5ccccc5[nH]4)nc(Nc4ccc5ncccc5c4)nc32)cc1	5	0	1	-6	·	·
CCN(c1ccccc1)S(=O)(=O)c1ccc2[nH]c(=O)ccc2c1	13	0	0	-5	·	·
CN1CCN(CC(=O)Nc2ccccc2N2CCCCCC2)CC1	62*	2	0	-4	8	16
COc1ccc(C(=O)NC2=C(C#N)CCC2)cc1OC	21	1	0	-2	·	·
Cc1ccc2nc(-c3ccc(NC(=O)CNCC(C)(C)CN(C)C)cc3)sc2c1	52*	-1	0	2	-2	8
CC(=O)c1cccc(-c2cnn3c(NCCc4ccccn4)ccnc23)c1	11	0	0	-37	·	·
